Data on 27 compounds can be found in PubChem BioAssay AID651994 (Sanford-Burnham Center for Chemical Genomics, 2013).

In all, about 2,500 compounds went through this assay and about 790 (32%) were called active. These entries were drawn from the full list. A number with no mark means an inactive call.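 Rule for the calls: active = mean cytotoxicity at 5 µM above about 25% (limit read from the data); inactive = the rest.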

This assay in a line: cell viability loss, Sufu-null reporter line – ATP luminescence, single concentration, cytotoxicity control for Gli-SUFU antagonist project, confirmation (AID 651994).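 Note: cells exposed to compound overnight for roughly 16 to 18 hours; plate controls were DMSO wells with cells for no effect and medium without cells for full effect.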 The note with it: Sufu-KO-LIGHT cells cytotoxicity, at 5 µM, hits give high values.
For the compound `O=C(CN1C(=O)c2ccccc2S1(=O)=O)N1CCc2ccccc21`, the cytotoxicity was 36.9% (active).
In the case of `COc1ccc(/C=N/N=C2/C(=O)Nc3ccccc32)cc1O`, the cytotoxicity is -0.38%.
For the compound `CCOC(=O)c1cnc(-n2nc(C)cc2C)nc1NNc1cc(C)nc(-c2ccccc2)n1`, the cytotoxicity was 24%.
As to `CCCC1=Nc2cc(C(=O)NCc3ccco3)ccc2Sc2ccccc21`, the cytotoxicity was 53.8% (active).
For `O=C(NC1CCN(C(=S)Nc2ccc(Cl)cc2)CC1)C1CCCCC1`, the cytotoxicity is 2.7%.
In the case of `COC(=O)c1ccccc1NC(=O)C1(S(=O)(=O)c2ccc(Cl)cc2)CC1`, the cytotoxicity is -1.28%.
As to `O=C(c1cc(Cl)cc(Cl)c1)N1CCC(=O)N(C(COCc2ccccc2)Cc2ccccc2)CC1` (configuration not stated), the cytotoxicity was 21.8%.
With `Brc1c(CSc2nncc3ccccc23)nc2ccccn12`, the cytotoxicity is -3.37%.
With `Cc1nonc1C1CCCN1C(=O)c1cc(COc2cccc(C(F)(F)F)c2)on1` (configuration not stated), the cytotoxicity was 29.3% (active).
For the compound `CC(=O)Nc1cccc(OCC(=O)/C=C2\N(C)c3ccccc3C2(C)C)c1`, the cytotoxicity is 23.9%.
For the compound `CCN1/C(=C/C(=S)Nc2ccccc2)Sc2ccccc21`, the cytotoxicity is -1.08%.
With `CN(C)C(CNC(=O)Cc1ccc([N+](=O)[O-])cc1)c1ccccc1` (configuration not stated), the cytotoxicity was 15.4%.
Take `N#CC(C#N)=CN=c1ccn(Cc2ccc(Cl)cc2Cl)cc1`: the cytotoxicity was 29.5% (active).
For `CN(NC(=O)c1ccccc1F)c1nc(C(F)(F)F)nc2ccccc12`, the cytotoxicity was 56.2% (active).
As to `COc1ccc2c(C)cc3nnnn3c2c1`, the cytotoxicity was 27% (active).
In the case of `O=C(Nc1ccnn1C1CCN(C/C=C/c2ccc(F)cc2)CC1)C1CCCC1`, the cytotoxicity was 2.29%.
On to `COc1ccc(OC)c(/C=N/NC(=O)c2ccc[n+](CC(=O)c3ccccc3)c2)c1`, for which the cytotoxicity is 26.3% (active).
Take `Cc1ccc(O)c(NC(=O)COc2cc(C)ccc2C)c1`: the cytotoxicity is -3.46%.
The value for `Nc1ccc(C(=O)N2CCN(S(=O)(=O)c3ccc(Cl)cc3)CC2)cc1[N+](=O)[O-]` was 14.4%; that for `NC(N)=Nc1nc(-c2ccccc2)c2cc(Cl)ccc2n1` was 27.1% (active).
Regarding `Cn1c(=O)c2c(nc(NCCc3ccccc3)n2Cc2ccccc2)n(C)c1=O`, the cytotoxicity was 34.7% (active).
For `COC(=O)c1ccc(CSc2nnc(N)s2)o1`, the cytotoxicity is 21.4%.
For `CC(C)OCC(O)CN1CCN(C(c2ccccc2)c2ccccc2)CC1` (configuration not stated), the cytotoxicity was 16.3%.
For the compound `CCNC(=S)N(CCN(CC)CC)Cc1cc2cc3c(cc2[nH]c1=O)OCO3`, the cytotoxicity was 6.68%.
`N#Cc1ccc(C(=O)Nc2nc(-c3cccs3)c(C(=O)C(F)(F)F)s2)cc1`: the cytotoxicity was 32.7% (active).
On to `Cc1cc(NC(=O)c2cccc(N3C(=O)CCC3=O)c2)no1`, for which the cytotoxicity is 8.93%.
Regarding `COC(=O)Cc1[nH]n(-c2nc3ccccc3s2)c(=O)c1C(C)=Nc1ccc(OC)cc1`, the cytotoxicity was 15.6%.
